Screens (PubChem)
IL-1B inflam inh = qHTS for Inhibitors of Inflammasome Signaling: IL-1-beta AlphaLISA Primary Screen. activity change, % at 57.5 µM. THP-1 LPS/ATP IL-1B secretion, AlphaLISA, 16 h; stronger effect = lower value. hit rate 4.7% among 360,000; in the data active = activity change below about -50%; inconclusive = mostly about -30% to -49%
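THP-1 cells pretreated 1 hr with compounds (up to 57.5 uM final), then stimulated with LPS (250 ng/mL final) plus ATP (1.25 mM final); secreted IL-1B measured by AlphaLISA after 16 hr, decreased signal indicating inhibition.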
TDP1 cell noCPT = qHTS for Inhibitors of human tyrosyl-DNA phosphodiesterase 1 (TDP1): qHTS in cells in absence of CPT | DT40 Tdp1-/- hTDP1 cells, no CPT, ATP luminescence, 48 h | Potency, µM (top dose mostly 46.2 µM), usual class: inhibitors | hit rate 15% among 420,000 | AID 686978, 2013; note: nearly all actives have a fitted effect of over 55% in size
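Cells were dispensed at 400 per well, compounds added by pin tool, plates incubated ≥48 hr at 37 °C, then CellTiter-Glo added for 30 min at room temperature before luminescence reading. Line: DT40 Tdp1-/- complemented with hTDP1; camptothecin omitted.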
DT40 TDP1 CPT = qHTS for Inhibitors of human tyrosyl-DNA phosphodiesterase 1 (TDP1): qHTS in cells in presence of CPT. Potency, µM (series often up to 46.2 µM), most hits filed as inhibitors. hit rate 12% among 420,000. chicken DT40 Tdp1-/-;hTDP1 cells + 20 nM CPT, ATP luminescence, 48 h; note: nearly all actives have a fitted effect of over 55% in size
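Cell growth measured by CellTiter-Glo luminescence after a minimum 48 h, 37 C compound exposure with 20 nM CPT in Tdp1-knockout DT40 cells stably expressing hTDP1, seeded 400/well; qHTS titration format.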
HT1080 IDH1KD tx = qHTS for induction of synthetic lethality in tumor cells producing 2HG: qHTS for the HT-1080-IDH1KD cell line | HT-1080 IDH1 knockdown viability, ATP luminescence, 48 h | Potency, µM (titrated, usually from 46.1 µM), usual class: cytotoxic | hit rate 2% among 360,000
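Viability of IDH1-knockdown HT-1080 fibrosarcoma cells was assessed by CellTiter-Glo after 48 h at 37 °C with titrated compound; concentration-effect curves were classified by fit quality and response size.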
HT1080-NT tox = qHTS for induction of synthetic lethality in tumor cells producing 2HG: qHTS for the HT-1080-NT fibrosarcoma cell line; HT-1080-NT fibrosarcoma viability, CellTiter-Glo ATP luminescence, 48 h; Potency, µM (top dose mostly 46.1 µM), actives largely listed as cytotoxic; hit rate 1.6% among 360,000; AID 686970, 2013;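 note: NT is the 2HG producing partner of a matched IDH1 knockdown line; nearly all actives have a fitted effect of over 55% in size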
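Read-out is CellTiter-Glo luminescence after 10 minutes at room temperature, following 48 hours' compound treatment of HT-1080-NT cells (750 cells/well, RPMI, 5% FBS, 37 degrees C).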
Of the large screens only hits and unclear results are named; the others gave an inactive call. Hits are enriched below; roughly 19% of the tested compounds scored in any of these assays. Unless noted, calls come from the whole dose curve; as a rule, active = well fitted curve in the direction sought with a large enough effect; inconclusive = small, poorly fitted or top-dose-only effect, or another doubt; inactive = no such curve, though single readings can be large; an effect the other way counts as inactive or inconclusive.

Cc1cc(=O)[nH]c(SCC(=O)NN(c2ccccc2)c2ccccc2)n1	none
CC(=O)N1CCN(CC(=O)Nc2c(Cl)ccc(C)c2Cl)CC1	none
c1cncc(-c2nc(N3CCOCC3)c3c4c(sc3n2)CCC4)c1	TDP1 cell noCPT inconclusive, DT40 TDP1 CPT inconclusive
CC(OC(=O)c1cccc(-n2cnnn2)c1)C(=O)Nc1ccc(F)cc1Cl (configuration not stated)	TDP1 cell noCPT inconclusive
COc1cc(OC)cc(-c2c(C#Cc3ccsc3)c3cc(-c4ccc(CN5CCOCC5)cc4)ccc3n2C)c1	TDP1 cell noCPT inconclusive
O=C1OCCC1Sc1nc(-c2ccccc2)cs1 (configuration not stated)	none
C[C@H](CO)N1C[C@H](C)[C@H](CN(C)Cc2ccncc2)Oc2ncc(Br)cc2C1=O	none
COC(=O)N/N=C/C1=CCC2CC1C2(C)C (configuration not stated)	none
Cc1onc(-c2ccccc2Cl)c1C(=O)NCC1CCCO1 (configuration not stated)	none
N#Cc1ccc2[nH]cc(CCO)c2c1	none
CCOc1ccc(CNC(=O)CCS(=O)(=O)c2cc3c4c(c2)CCN4C(=O)CC3)cc1	none (no result: IL-1B inflam inh, HT1080 IDH1KD tx, HT1080-NT tox)
O=C1CC(Sc2ccc(Cl)cc2)C(=O)N1Cc1ccncc1 (configuration not stated)	TDP1 cell noCPT 18µM, DT40 TDP1 CPT 23µM
CNC(=S)/N=C/NOCc1c(Cl)cccc1Cl	none
Nc1ccc(Oc2ccc3nc(-c4ccccc4)c(-c4ccc([N+](=O)[O-])cc4)nc3c2)cc1	TDP1 cell noCPT inconclusive, DT40 TDP1 CPT 16.4µM
CSCCC(C(=O)Nc1c(C)cccc1C)n1c(-c2ccc(C(F)(F)F)cc2)nc2ccccc21 (configuration not stated)	none
OCC1CCN(Cc2cn(Cc3ccccc3)nc2-c2cc3ccccc3o2)CC1	IL-1B inflam inh -56, TDP1 cell noCPT inconclusive, DT40 TDP1 CPT inconclusive, HT1080 IDH1KD tx inconclusive, HT1080-NT tox inconclusive
CN(Cc1nc(-c2ccccc2)no1)C(=O)c1ccco1	none
CCCCOC(=O)Nc1ccccc1C(N)=O	none
Cc1cccc(NC(=S)N/N=C(\c2ccccc2)C(C)C)c1	TDP1 cell noCPT 5.8µM, DT40 TDP1 CPT inconclusive
Cc1cccc(/C=N/Nc2ccc3ccccc3n2)c1	IL-1B inflam inh -75, TDP1 cell noCPT 29µM
COc1nc(N)nc2nc[nH]c12	IL-1B inflam inh -77
Cn1c(O)c(N=NC(=O)CNC(=O)c2ccccc2)c2ccccc21	none
COc1ccc(-c2nc(N)ncc2-c2ccc(OC)c(OC)c2)c(O)c1	IL-1B inflam inh -53, TDP1 cell noCPT inconclusive, DT40 TDP1 CPT inconclusive, HT1080 IDH1KD tx inconclusive, HT1080-NT tox inconclusive
Cc1ccn2cc(-c3cccc(NC(=O)c4cccs4)c3)nc2c1	IL-1B inflam inh -99, TDP1 cell noCPT 21µM, DT40 TDP1 CPT inconclusive
Cc1ccc(-c2nc3ccccc3n2C(C(=O)NC(C)(C)C)C2CC2)cc1 (configuration not stated)	TDP1 cell noCPT inconclusive, DT40 TDP1 CPT 20.6µM
CCn1cc(C(=O)N(C)c2ccccc2F)c2cc(OC)c(OC)cc2c1=O	IL-1B inflam inh inconclusive, DT40 TDP1 CPT inconclusive
O=C(/C=C/c1ccc(Cl)cc1)N1CCN(Cc2ccccc2)CC1	IL-1B inflam inh -75, TDP1 cell noCPT inconclusive
CCC(=O)N1CCCc2cc(S(=O)(=O)Nc3ccc(C)c(C)c3)ccc21	TDP1 cell noCPT 18µM, DT40 TDP1 CPT 23µM (no result: IL-1B inflam inh, HT1080 IDH1KD tx, HT1080-NT tox)
CCCc1nc2ccc(C)cn2c1Cc1ccc(OC)cc1C	TDP1 cell noCPT 23.1µM, DT40 TDP1 CPT 13µM
